The structures appear in SMILES notation. Calls of active or inactive are those of the source.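 The calls were made as follows, unless noted: active = NADPH fluorescence slope more negative than the mean of all samples by about 3 SD, 99.7% confidence; inactive = the rest.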

A word on the inhibition: it is the drop in the measured response relative to a control, in per cent.

Assay [1] in a line: inhibitors of TNFa-induced NFkB p65 translocation, primary screen, imaging, HUVEC, MLSMR starter and 10KST1 sets (AID 438;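 active = inhibition above 20% together with a positive visual image hit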;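 also: compound added about 3h40 before a 20 min TNFalpha stimulation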;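 as to inhibition: signal is the nuclear over cytoplasmic p65 intensity ratio per well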). The conditions noted are these: HUVEC TNFa-induced p65 nuclear translocation; cell count: measured here: nuclei count (cytotoxicity indicator), at 2.08 µM; inhibition: at 2 µM, stronger effect = higher value, 0% TNFa-plus-vehicle, 100% no-TNFa wells.
Assay [2] in a line: inhibitors of mutant huntingtin aggregation, primary screen, imaging, exon1htt(103Q)mCFP cells, high-content imaging (AID 483;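 active = visual image review flags a hit and inhibition of aggregation exceeds 20%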;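 also: compound exposure lasted 3 days before fixation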;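 as to nuclei count: percent of the per-plate median nuclei count of sample wells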). The conditions noted are these: exon1htt(103Q)mCFP cell line, aggregate imaging, at 2 µM; inhibition of aggregation: stronger effect = higher value; nuclei count: measured here: cell count, toxicity.
Assay [3] can be described thus: inhibitors of E-selectin induction by TNFa, primary screen, imaging, HUVEC, immunofluorescence, MLSMR starter and 10KST1 sets (AID 487;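 active = visually confirmed hit in the image check and inhibition above 20%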;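 as to inhibition: signal is fraction of cell area covered by stained E-selectin grains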;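 as to nuclei count: 100% = median nuclei count of all wells on the same plate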). As to conditions: HUVEC TNFalpha-induced E-selectin immunofluorescence imaging, at 2 µM; inhibition: stronger effect = higher value; nuclei count: measured here: cell number, toxicity.
Assay [4] deals with Voltage-gated potassium channel subunit beta-2 (Rattus norvegicus) (UniProt P62483). Briefly: KvBeta enzyme negative modulators, primary screen, biochemical, NADPH fluorescence (AID 622;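 active = fluorescence slope higher than the sample average by over 3 SD, cut at about -0.22 in these data, passing the limit was not always enough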;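 also: slope of raw intensity against log time taken from 70 to 1610 s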). As to conditions: recombinant KvBeta, 4-cyanobenzaldehyde reduction, at 10 µM, stronger effect = higher value.
For assay [5] the target is unchanged. The assay can be described thus: KvBeta positive modulators, primary screen, biochemical, NADPH fluorescence (AID 623).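 Also: fluorescence intensity change per second fitted from 20 to 320 s.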 The conditions noted are these: Recombinant KvBeta, NADPH fluorescence decrease slope, 10 min; at 10 µM; stronger effect = lower value.
Assay [6] addresses Alpha-2C adrenergic receptor (Homo sapiens) (UniProt P18825). The assay can be described thus: modulators of alpha2C/GIRK thallium flux, primary screen, cell-based, HEK293 alpha2C/GIRK1/2 (AID 624;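 active = fluorescence slope after compound addition differing from the mean of all screened samples at 99.7% confidence, in either direction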;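 also: slope of fluorescence ratio to pre-addition baseline per second over 15 to 24 s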). The conditions noted are these: thallium flux BTC fluorescence, at 10 µM, actives lie on both sides.
Assay [7] can be described thus: inhibitors of Sendai virus-induced IRF3 signaling, primary screen, TLR/RLR signaling modifier project, cell-based, Sendai virus stimulus, luciferase, 10K MLSCN set (AID 602276;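 active = inhibition at or above 50% at 10 µM; inactive = inhibition below 50%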;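 also: firefly luciferase from ISG56 promoter only with Renilla not read in this screen; 0% = Sendai virus plus DMSO and 100% = medium plus DMSO without virus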). The conditions noted are these: HEK293 RL24 IRF3 luciferase reporter, at 10 µM, stronger effect = higher value. For orientation: A reporter such as luciferase makes a cellular process visible.
Assay [8] in a line: inhibitors of poly I:C-induced TLR3 signaling, primary screen, cell-based, poly I:C stimulus, luciferase, 10K MLSCN set (AID 602277;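 active = inhibition of the reporter signal at or above 50%; inactive = inhibition below 50%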). The conditions noted are these: HEK293-TLR3 RL24 IRF3 luciferase reporter, at 10 µM, stronger effect = higher value.

Chain of Voltage-gated potassium channel subunit beta-2 (Rattus norvegicus) (P62483 whole entry, looked up): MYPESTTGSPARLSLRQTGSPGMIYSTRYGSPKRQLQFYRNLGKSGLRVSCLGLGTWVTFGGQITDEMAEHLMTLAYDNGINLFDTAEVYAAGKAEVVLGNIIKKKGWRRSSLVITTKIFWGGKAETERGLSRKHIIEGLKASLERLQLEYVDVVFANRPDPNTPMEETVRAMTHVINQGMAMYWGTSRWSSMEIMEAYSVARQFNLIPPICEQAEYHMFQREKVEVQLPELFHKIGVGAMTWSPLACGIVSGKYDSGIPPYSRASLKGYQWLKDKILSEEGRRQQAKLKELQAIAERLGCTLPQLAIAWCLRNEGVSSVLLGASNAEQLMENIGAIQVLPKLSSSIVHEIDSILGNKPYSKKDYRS
Chain of Alpha-2C adrenergic receptor (Homo sapiens) (P18825 whole entry, looked up): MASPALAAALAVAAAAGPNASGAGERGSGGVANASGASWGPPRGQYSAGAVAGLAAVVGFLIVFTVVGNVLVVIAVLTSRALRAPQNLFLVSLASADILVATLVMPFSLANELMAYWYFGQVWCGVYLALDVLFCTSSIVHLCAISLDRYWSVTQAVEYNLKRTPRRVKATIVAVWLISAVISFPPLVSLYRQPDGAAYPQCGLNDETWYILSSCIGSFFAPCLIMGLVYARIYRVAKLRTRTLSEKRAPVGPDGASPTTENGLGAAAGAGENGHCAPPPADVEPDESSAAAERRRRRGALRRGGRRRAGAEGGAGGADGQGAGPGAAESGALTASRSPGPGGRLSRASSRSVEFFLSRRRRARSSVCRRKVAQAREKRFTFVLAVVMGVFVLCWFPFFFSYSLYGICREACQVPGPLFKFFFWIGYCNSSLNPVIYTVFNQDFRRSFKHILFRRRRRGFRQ

With `NC(=O)c1cccc2c1C(=O)N(C1CCCCC1)C2`, the cell count in assay [1] was determined as 836. Also, the inhibition in assay [1] was -0.6% (inactive); in assay [3] it was -26.1% (inactive); in assay [7] it was 5.66% (inactive); in assay [8] it was 24.7% (inactive). In addition, the inhibition of aggregation in assay [2] was -14.1% (inactive). The figures for the nuclei count in assay [2] and in assay [3] were 91.2% and 117%, respectively. For the same compound, the fluorescence slope in assay [4] is -0.569 (inactive). The NADPH fluorescence slope in assay [5] is -1.8e-05 (inactive). The slope in assay [6] was 0.00605 (inactive).
Consider `CCCc1nnc(SCC(=O)N2CCOCC2)n1Cc1ccco1`, for which, in assay [1], the cell count is 660. For the same compound, the inhibition in assay [1] was -2.2% (inactive); in assay [3], -0.5% (inactive); in assay [7], 19.5% (inactive); in assay [8], 22.7% (inactive). In addition, the inhibition of aggregation in assay [2] was -10.6% (inactive). In addition, the nuclei count turned out to be 96.5% in assay [2] and 101% in assay [3]. For the same compound, the fluorescence slope in assay [4] was -0.617 (inactive). Also, the NADPH fluorescence slope in assay [5] was -5.1e-05 (inactive). The slope in assay [6] was 0.0036 (inactive).
As to `CSc1ccc(Cn2nnc(C(=O)NCc3ccccc3)c2N)cc1`, the cell count in assay [1] turned out to be 570. Also, the inhibition was -2.3% (inactive) in assay [1], -74.8% (inactive) in assay [3], 5.71% (inactive) in assay [7] and 12.9% (inactive) in assay [8]. Moreover, in assay [2], the inhibition of aggregation is 17.3% (inactive). Also, the nuclei count in assay [2] was 100%; in assay [3], 134%. The fluorescence slope in assay [4] is -0.478 (inactive). Further, the NADPH fluorescence slope in assay [5] was -2e-05 (inactive). Besides, the slope in assay [6] was 0.00597 (inactive).
Consider `CCOC(=O)N1CCN(C(=O)c2ccc3nc4ccsc4c(=O)n3c2)CC1`, for which the cell count in assay [1] worked out at 542. Moreover, the inhibition is 9.1% (inactive) in assay [1], 12.9% (inactive) in assay [3], 14.6% (inactive) in assay [7] and 44.2% (inactive) in assay [8]. Besides, in assay [2], the inhibition of aggregation is -30.4% (inactive). The nuclei count in assay [2] was found to be 65.4%; in assay [3], 95.5%. Also, the fluorescence slope in assay [4] was -0.324 (inactive). Moreover, in assay [5], the NADPH fluorescence slope is -1.8e-05 (inactive). Further, the slope in assay [6] was 0.00717 (inactive).
As for `CCOCC(=O)Nc1nc2c(s1)C(=O)CC(C)(C)C2`, the cell count in assay [1] came out at 921. For the same compound, the inhibition was 0.6% (inactive) in assay [1], -70.4% (inactive) in assay [3], 12.5% (inactive) in assay [7] and 39% (inactive) in assay [8]. Also, in assay [2], the inhibition of aggregation was -38% (inactive). Also, the results for the nuclei count in assay [2] and in assay [3] were 144% and 122%, respectively. Also, the fluorescence slope in assay [4] was -0.541 (inactive). Moreover, the NADPH fluorescence slope in assay [5] is 2.2e-05 (inactive). Further, in assay [6], the slope is 0.00739 (inactive).
In the case of `O=c1c2c(-c3ccccc3)csc2nc2n1CCC2`, the cell count in assay [1] came to 518. The inhibition in assay [1] is -18.3% (inactive); in assay [3], 20.1% (inactive); in assay [7] it was -15.3% (inactive); in assay [8] it was 1.9% (inactive). Also, in assay [2], the inhibition of aggregation was -0.8% (inactive). In addition, the nuclei count in assay [2] was 87%; in assay [3], 144%. Besides, the fluorescence slope in assay [4] is -0.588 (inactive). For the same compound, the NADPH fluorescence slope in assay [5] was -8.9e-06 (inactive). In assay [6], the slope was 0.00513 (inactive).
Turning to `CCCCN(CC)CCCNC(=O)CS(=O)(=O)Cc1nc(-c2cccc(OC)c2)oc1C`, the cell count in assay [1] amounted to 670. Moreover, the inhibition is -15.1% (inactive) in assay [1], -24.9% (inactive) in assay [3], 2.85% (inactive) in assay [7] and 17.9% (inactive) in assay [8]. Also, the inhibition of aggregation in assay [2] is -1% (inactive). Moreover, the nuclei count in assay [2] was 100%; in assay [3], 99.7%. For the same compound, the fluorescence slope in assay [4] was -0.354 (inactive). For the same compound, the NADPH fluorescence slope in assay [5] is 4e-05 (inactive). In addition, the slope in assay [6] is 0.00399 (inactive).
Regarding `Cc1cccc(OCCCc2c(C)n[nH]c2C)c1`, the cell count in assay [1] was determined as 348. Besides, the inhibition in assay [1] was 2.2% (inactive); in assay [3], -10% (inactive); in assay [7], -15.1% (inactive); in assay [8] it was -15.9% (inactive). In addition, the inhibition of aggregation in assay [2] was 7.5% (inactive). Besides, the figures for the nuclei count in assay [2] and in assay [3] were 98.5% and 118%, respectively. Further, the fluorescence slope in assay [4] was -0.501 (inactive). Also, the NADPH fluorescence slope in assay [5] is 6.9e-05 (inactive). The slope in assay [6] was 0.00319 (inactive).
With `CCSc1nnc(NC(=O)CCNS(=O)(=O)c2cc(Br)cnc2N)s1`, in assay [1], the cell count worked out at 243. The inhibition in assay [1] was -1.3% (inactive); in assay [3], 32.4% (inactive); in assay [7], 2.91% (inactive); in assay [8], 8.81% (inactive). The inhibition of aggregation in assay [2] is 3.8% (inactive). Moreover, the nuclei count in assay [2] was 93.5%; in assay [3], 80.5%. Also, the fluorescence slope in assay [4] is -0.444 (inactive). In assay [5], the NADPH fluorescence slope was 1.8e-05 (inactive). Moreover, the slope in assay [6] was 0.0065 (inactive).
In the case of `CC(=O)n1cc(-c2ccncc2)c2ccccc21`, in assay [1], the cell count came out at 474. Besides, the inhibition in assay [1] was -5% (inactive); in assay [3], -74.9% (inactive); in assay [7], -5.39% (inactive); in assay [8], 11.5% (inactive). For the same compound, in assay [2], the inhibition of aggregation is 22.9% (inactive). Further, the values for the nuclei count in assay [2] and in assay [3] were 69.3% and 106%, respectively. Also, the fluorescence slope in assay [4] is -0.57 (inactive). Besides, the NADPH fluorescence slope in assay [5] was -1.3e-05 (inactive). For the same compound, the slope in assay [6] is 0.00696 (inactive).
`COc1ccc(-n2ncc3c(N4CCC(C)CC4)ncnc32)cc1`: the cell count in assay [1] was found to be 575. For the same compound, the inhibition in assay [1] is -1.3% (inactive); in assay [3] it was -10.8% (inactive); in assay [7] it was 9.66% (inactive); in assay [8], -67.2% (inactive). For the same compound, in assay [2], the inhibition of aggregation was 17.5% (inactive). The nuclei count was 121% in assay [2] and 110% in assay [3]. The fluorescence slope in assay [4] is -0.572 (inactive). In addition, the NADPH fluorescence slope in assay [5] is -5e-05 (inactive). Besides, the slope in assay [6] was 0.00789 (inactive).
For `Cc1ccc(C(=O)N2CCN(C(=O)c3ccc(C)c(C)c3)C(C)C2)cc1C` (stereo not drawn), in assay [1], the cell count was found to be 409. Besides, the inhibition in assay [1] was -0.7% (inactive); in assay [3] it was -179% (inactive); in assay [7] it was 4.92% (inactive); in assay [8] it was 22.7% (inactive). For the same compound, in assay [2], the inhibition of aggregation was -2.3% (inactive). In addition, the values for the nuclei count in assay [2] and in assay [3] were 94.3% and 200%, respectively. For the same compound, in assay [4], the fluorescence slope is -0.264 (inactive). For the same compound, the NADPH fluorescence slope in assay [5] is -5.3e-05 (inactive). In addition, in assay [6], the slope is 0.00164 (inactive).
In the case of `Cc1cccc(-c2nnc(SCC#N)n2-c2cccc(Cl)c2)c1`, the cell count in assay [1] amounted to 651. In addition, the inhibition is 10.2% (inactive) in assay [1], 66.1% (inactive) in assay [3], 10.9% (inactive) in assay [7] and 21.3% (inactive) in assay [8]. The inhibition of aggregation in assay [2] was 0.4% (inactive). Further, the nuclei count in assay [2] was 118%; in assay [3] it was 109%. Besides, in assay [4], the fluorescence slope was -0.441 (inactive). Further, in assay [5], the NADPH fluorescence slope was -2.1e-05 (inactive). Besides, the slope in assay [6] is 0.00584 (inactive).

The values are drawn from PubChem BioAssay.
